# NPSR antag: qHTS Assay for Antagonists of the Neuropeptide S Receptor: cAMP Signal Transduction | CHO-NPSR cells, cAMP TR-FRET, antagonist mode | Potency, µM (highest dose often 38.3 µM), inactives show top-dose activity change, negative = inhibition, actives largely listed as inhibitors | 1% of 220,000 active | AID 1461, 2008; further: nearly all actives have a fitted effect of over 50% in size
# Target sequence (Q6W5P4 whole entry, looked up): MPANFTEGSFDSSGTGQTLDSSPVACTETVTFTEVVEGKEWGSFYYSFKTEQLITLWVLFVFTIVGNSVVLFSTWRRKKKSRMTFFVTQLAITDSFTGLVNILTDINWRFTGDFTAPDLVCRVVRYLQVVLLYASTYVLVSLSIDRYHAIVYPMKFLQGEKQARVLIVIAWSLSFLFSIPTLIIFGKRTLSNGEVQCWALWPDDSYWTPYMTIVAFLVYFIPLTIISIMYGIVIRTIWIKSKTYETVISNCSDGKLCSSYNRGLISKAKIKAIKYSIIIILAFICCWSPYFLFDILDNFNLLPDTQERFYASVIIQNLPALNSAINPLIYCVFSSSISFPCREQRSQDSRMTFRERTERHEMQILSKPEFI
# ERK EGF block: qHTS Assay for Inhibitors of the ERK Signaling Pathway using a Homogeneous Screening Assay; Stimulation with EGF | HEK293-V1b, EGF-stimulated phospho-ERK AlphaScreen | Potency, µM (top dose mostly 11.5 µM), for inactives: top-dose activity change, negative = inhibition, usual class: inhibitors | 0.41% of 130,000 active;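 further: plate controls were stimulated vehicle wells for no effect and unstimulated vehicle basal for full effect; nearly all actives have a fitted effect of over 55% in size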
#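 Homogeneous cell-based phospho-ERK assay: HEK293/V1b cells in 1% FBS, compound 30 min then EGF 5 min, AlphaScreen luminescence. Activity normalized between DMSO and 25 nM EGF controls; AC50 from Hill modelling.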
# * marks the source's active call; other numbers are inactive results; ? = inconclusive; / = not tested or not shown; ! = a repeat was not active; [ ] = remark or other dose. The entries come from a sample that favours hits as a whole. The call rests on the fitted dose curve; in most records, active means well fitted curve in the direction sought with a large enough effect; inconclusive means small, poorly fitted or top-dose-only effect, or another doubt; inactive means no such curve, though single readings can be large; an effect the other way counts as inactive or inconclusive. Unless noted, on the % scale 0 is the no-effect control and ±100 the full control effect; potency means the concentration at half of the fitted maximal effect.
SMILES,NPSR antag,ERK EGF block
Cc1ccc(F)c([C@H]2[C@H]3C=CC[C@@H](C)[C@@H]3C(=O)N2Cc2ccccc2)c1,?,3%[57.5 µM]
O=C1/C(=C/C=C/c2ccccc2)Oc2c1ccc(O)c2CN1CCN(CCO)CC1,-53%,-8%[57.5 µM]
CC(C)OC(=O)CCC1(C(=O)O)CCC(=O)NC1 (stereo not drawn),6%[46.1 µM],/
Cc1[nH]c2ccccc2c1/C=N/NS(=O)(=O)c1ccccc1,-10%,-10%
CCn1c(=O)cc(C(=O)OC)sc1=Nc1ccc(F)c(F)c1,-8%[46.1 µM],/
CCN1CCN(Cc2c(O)ccc3c2O/C(=C\C=C\c2ccccc2)C3=O)CC1,4µM*,7%
O=C(Nc1ccc([N+](=O)[O-])cc1)Nc1nc(-c2ccc(Cl)s2)cs1,6.3µM*,5%
CCN1/C(=C/c2sc(-c3ccccc3C)c[n+]2C)Sc2ccccc21,-16%,-9%
COC(=O)Cc1ccc(NC(=S)NCCSc2ccc(Cl)cc2)cc1,-28%,28µM*
CCOc1c(Cl)cc(C(=O)Nc2cccc(C(=O)O)c2)cc1Cl,8%,5%
COc1ccccc1N=Nc1nc(-c2ccccc2)c(-c2ccccc2)[nH]1,13µM*,?
Cc1ccc(S(=O)(=O)ON=C2CCN(S(=O)(=O)c3ccccc3)CC2)cc1,-8%[46.1 µM],/
COc1ccc(CC(=O)Nc2ccc(C(=O)Nc3nccs3)cc2)cc1OC,4%,-3%
O=C(CSc1ccc2ccccc2c1)Nc1ccc(S(=O)(=O)Nc2nccs2)cc1,-3%,-3%
c1ccc2oc(-c3ccn[nH]3)cc2c1,-11%,3%[57.5 µM]
FC(F)(F)c1cc(NC(=S)Nc2ccc3cc4ccccc4cc3c2)cc(C(F)(F)F)c1,/,-5%
CCc1nc2sc3ccccc3c(=O)c2c(=O)n1Cc1ccco1,-22%[46.1 µM],-12%
CN(C)c1ccc(C(=C2C=CC(=[N+](C)C)C=C2)c2ccc(N(C)C)cc2)cc1,/,13µM*
COc1ccc(N2CCC(CNC(=S)Nc3cccc(C)c3)C2)cc1 (stereo not drawn),-23%,?
CCOC(=O)C1(CCCc2ccccc2)CCN(C(=O)C(C)n2cncn2)CC1 (stereo not drawn),10%,-3%
CC(NC(=O)Cn1ncc(Cl)c(Cl)c1=O)C12CC3CC(CC(C3)C1)C2 (stereo not drawn),10µM*,-4%
O=[N+]([O-])c1cccc(-c2ccc(C(=S)N3CCOCC3)o2)c1,-15%,2%
Cc1cc(/C=N/N2CCN(C)CC2)c(C)n1-c1ccc(Cl)cc1,0%,-3%[57.5 µM]
OC[C@H]1O[C@@H](n2cnc3c(NCc4ccccc4)ncnc32)[C@H](O)[C@@H]1O,/,-5%
O=C(Cn1ncc(Cl)c(Cl)c1=O)N1CCN(S(=O)(=O)c2ccc3ccccc3c2)CC1,13µM*,/
SMILES,NPSR antag,ERK EGF block
COc1ccc(/C=N\Nc2ccccc2[N+](=O)[O-])c(C(=O)O)c1OC,30%,-11%[57.5 µM]
COc1cc2nc(N3CCN(C(=O)OCc4ccccc4)C(C(=O)NC(C)(C)C)C3)nc(N)c2cc1OC (stereo not drawn),13µM*,1%
c1ccc2c(c1)oc1c(Nc3ccc4c(c3)OCO4)ncnc12,-9%[46.1 µM],/
Cc1oc(=O)c(NC(=O)c2cccc(Cl)c2)cc1C(=O)c1ccccc1,7.9µM*,/
N#Cc1c(Sc2ncc(C(F)(F)F)cc2Cl)nsc1C/C=N\OCc1ccccc1Br,10µM*,/
COc1ccc(N2CCC(CNC(=O)Nc3ccc(C)c(C)c3)C2)cc1 (stereo not drawn),-12%,3%
COc1ccccc1NC(=O)C1(C)Cc2ccccc2C(=O)O1 (stereo not drawn),1%[46.1 µM],/
COC1=C(Nc2ccccc2)C(=O)c2ccccc2C1=O,-28%,14µM*
CCOC(=O)C1CCCN(c2cc(=O)n(C3CCCCC3)c(=O)[nH]2)C1 (stereo not drawn),-3%,-10%
COc1cccc2[nH]c3c(N4CCC(C)CC4)ncnc3c12,-7%[46.1 µM],/
COc1ccccc1/C=N/NC(=Nc1ccc(C)cc1)c1nc2ccccc2s1,-25%[46.1 µM],/
CCS(=O)(=O)N1CCN(c2ccc([N+](=O)[O-])c(N3CCOCC3)c2)CC1,-5%,-4%
CCCSc1cc(NCCOC(=O)CCC)c([N+](=O)[O-])c2nonc12,-13%[46.1 µM],-2%
CN1CCc2c(sc3c2C(=O)NC(c2ccc(-c4ccc(Cl)cc4)o2)N3)C1 (stereo not drawn),-12%,-7%[57.5 µM]
NC[C@](O)(CS(=O)(=O)O)c1ccc(Cl)cc1,/,5%
CCN1CCN(Cc2c(O)ccc3c2O/C(=C\c2ccc(C)cc2)C3=O)CC1,10µM*,-3%
C#CC(=O)N(c1ccc(OC)cc1OC)C(C(=O)NC1CCCC1)c1cccs1 (stereo not drawn),?,-8%
CC(C)c1ccccc1-n1c(SCc2cc(=O)oc3ccc4ccccc4c23)nnc1-c1cccnc1,10µM*,?
COC(=O)c1ccc([N+](=O)[O-])cc1N1C(=O)C2C3CCC(C3)C2C1=O (stereo not drawn),8%,-1%
CC(=O)N(C(C)=O)S(=O)(=O)c1ccc(N=NN2CCOCC2)cc1,11%,5%
O=C1O/C(=C/c2ccccc2)c2ccccc21,30%,-9%
Cc1cc(C)nc(SC2=CS(=O)(=O)c3ccccc32)n1,-20%[46.1 µM],/
COc1ccc(CCNC(=O)CC(c2ccccc2)c2cccc(C)c2O)cc1OC (stereo not drawn),1µM*,?
O=C(CSc1nnc(-c2c[nH]c3ccccc23)o1)N(Cc1ccccc1)c1ccc(F)cc1,7.9µM*,2%
O=C(COC(=O)C1CC(O)CN1S(=O)(=O)c1ccc(Cl)cc1)c1cccc(Cl)c1 (stereo not drawn),-2%,-4%
SMILES,NPSR antag,ERK EGF block
c1ccc2c(c1)[nH]c1c(N3CCC4(CC3)OCCO4)ncnc12,-14%[46.1 µM],/
CC1=NN(c2ccc(C)cc2)C(=O)/C1=C\C=C\c1ccccc1,-37%,?
O=S(=O)(c1ccc(F)cc1)N1CCN(c2ccccn2)CC1,-1%,-8%
CCN1CCN(Cc2c(O)ccc3c2O/C(=C\c2ccccc2)C3=O)CC1,?,-4%
CC(NC(=O)Nc1nnc(C(F)(F)F)s1)(C(F)(F)F)C(F)(F)F,10µM*,/
CCOC(=O)c1cccc(NC(=O)/C=C/c2ccc([N+](=O)[O-])cc2)c1,1%,32µM*
O=C(Nc1cccc(Cl)c1)c1cc(N=Nc2ccc([N+](=O)[O-])cc2Cl)ccc1O,?,14µM*
COc1cc(C(CCN2CCN(c3ccccc3)CC2)c2c(OC)cc(OC)c3c(C)cc(=O)oc23)cc(OC)c1OC (stereo not drawn),6.3µM*,-19%[57.5 µM]
CCN(CCCNC(=O)CN(C)S(=O)(=O)c1cccc2nsnc12)c1ccccc1,-5%[46.1 µM],/
Cc1ccc(-c2csc(N/N=C/c3ccco3)n2)cc1,-16%[46.1 µM],/
COc1ccccc1-c1cc(C(F)(F)F)nc(S(C)(=O)=O)n1,7.9µM*,/
O=c1oc2cc(O)c(Cl)cc2c2ccccc12,7.9µM*,5%
O=CN1CCc2c([nH]c3ccccc23)C1c1cccc2cccnc12 (stereo not drawn),/,6%
Cc1ccc2nc(-c3ccccn3)c(Nc3ccccc3C)n2c1,13µM*,?
Oc1ccc(CN2CCc3ccccc3C2)c2cccnc12,4µM*,/
Cc1cc(NC(=O)CSc2nc(-c3ccccc3)c(C#N)c(=O)[nH]2)no1,7.9µM*,/
Cc1sc(/C=C2\C(=O)ON=C2c2ccccc2)cc1Br,2%,0%
Cc1noc(C)c1C(=O)N1CCC2(CCN(Cc3nccs3)CC2)CC1,/,16%
Cc1cc(F)ccc1S(=O)(=O)Nc1ncnc2sc3c(c12)CCC3,-14%,1%[57.5 µM]
O=c1[nH][nH]c2cc(=O)n(-c3cccc(C(F)(F)F)c3)nc12,-10%,-4%
CCn1cc(C(=O)NC(C)C23CC4CC(CC(C4)C2)C3)cn1 (stereo not drawn),3%,6%

# Screening data: PubChem, National Center for Advancing Translational Sciences (NCATS)
